Reference: PubChem BioAssay (Tox21)
Inconclusive results are not listed. The source made the active and inactive calls. Unless noted, the call rests on the fitted dose curve.

What was measured:
[1] = Nuclear factor erythroid 2-related factor 2/antioxidant responsive element (Nrf2/ARE) small molecule agonists: qHTS cell viability counter screen in human keratinocytes (AID 1919968; active means well fitted curve in the direction sought with a large enough effect in the repeat runs; an effect the other way counts as inactive or inconclusive; further: nearly all actives have a fitted effect of over 55% in size)
Summary of the method: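 KeratinoSens cells (HaCaT keratinocytes stably carrying an ARE-luciferase reporter) were seeded at 1,500 cells/well and rested 5 h at 37 C/5% CO2. They were then exposed to compounds in DMSO for 23 h. Viability was read by CellTiter-Fluor fluorescence after 1 h.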

[2] = G protein-coupled receptor (GPCR) small molecule agonists, calcium flux assay: HEK293 wild type cell line counter screen (AID 1920065)
Summary of the method: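 Cells were plated and cultured 18 h at 37 C/5% CO2, then loaded with calcium dye for 1 h at 37 C. Compounds in DMSO were pin-transferred in agonist mode, and fluorescence (Ex/Em 480/540) was read kinetically for 3 min at 1 s intervals.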

[3] = p53 small molecule agonists, cell-based qHTS assay with human liver microsomes (AID 1963577);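 further: p53 response element beta-lactamase reporter cells with liver microsomes plus NADPH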
Summary of the method: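 Reporter activation was measured by LiveBLAzer fluorescence intensity in p53RE-bla cells, which had been exposed to compounds for 16 h at 37 C alongside 0.5 mg/mL human liver microsomes and 0.5 mg/mL NADPH (final concentrations).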

[4] = p53 small molecule agonists, cell-based qHTS assay with rat liver microsomes: qHTS cell viability counter screen (AID 1963580); further: nearly all actives have a fitted effect of over 45% in size
Summary of the method: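 HCT-116 p53RE-bla, 4,000 cells/well, 5 h pre-incubation; cpd + rat liver microsomes 0.5 mg/mL + NADPH 0.5 mg/mL (final); 16 h, 37 C; CellTiter-Glo, 30 min RT; luminescence.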

[5] = p53 small molecule agonists, cell-based qHTS assay: qHTS cell viability counter screen (AID 1963581); further: nearly all actives have a fitted effect of over 45% in size
Summary of the method: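 p53RE-bla HCT-116 cells were exposed to compounds for 16 h at 37 C; after the beta-lactamase FRET read in the same wells, CellTiter-Glo was added and luminescence (intracellular ATP) read after 30 min at room temperature.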

[6] = p53 small molecule agonists, cell-based qHTS assay (AID 1963582; active means well fitted activation curve with a large enough effect in the signal ratio in the repeat runs, not every such curve was filed as active; the % refers to the signal ratio)
Summary of the method: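 p53RE-bla beta-lactamase reporter cells rested 5 h at 37 C/5% CO2, then received compounds in DMSO by pin transfer and were incubated 16 h at 37 C. LiveBLAzer B/G FRET substrate was loaded for 2 h at room temperature before fluorescence reading.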

[7] = target: 5-hydroxytryptamine receptor 2A (Homo sapiens) (UniProt P28223); assay: 5-hydroxytryptamine receptor 2A (HTR2A) small molecule agonists, cell-based qHTS assay (AID 1963587); further: nearly all actives have a fitted effect of over 30% in size
Chain of 5-hydroxytryptamine receptor 2A (Homo sapiens) (P28223 whole entry, looked up): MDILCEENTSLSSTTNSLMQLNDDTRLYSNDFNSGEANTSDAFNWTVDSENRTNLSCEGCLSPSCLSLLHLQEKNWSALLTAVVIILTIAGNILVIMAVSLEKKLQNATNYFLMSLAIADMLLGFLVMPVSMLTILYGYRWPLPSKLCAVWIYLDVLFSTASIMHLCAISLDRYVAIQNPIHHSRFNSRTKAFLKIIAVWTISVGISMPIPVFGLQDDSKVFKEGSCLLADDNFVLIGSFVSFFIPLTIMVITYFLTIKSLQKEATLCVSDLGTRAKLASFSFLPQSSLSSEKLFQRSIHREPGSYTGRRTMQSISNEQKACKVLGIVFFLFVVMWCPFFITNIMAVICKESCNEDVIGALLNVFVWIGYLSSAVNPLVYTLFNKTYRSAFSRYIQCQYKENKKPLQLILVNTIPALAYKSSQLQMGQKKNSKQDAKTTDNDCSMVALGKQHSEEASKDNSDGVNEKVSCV
Summary of the method: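 Kinetic calcium-flux fluorescence (2 min, 1 sec intervals) after compound addition in agonist mode. HTR2A-CHO cells were cultured 18 h, then dye-loaded 1 h at 37 C.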

[8] = target: Muscarinic acetylcholine receptor M1 (Homo sapiens) (UniProt P11229); assay: Cholinergic receptor muscarinic 1 (CHRM1) small molecule antagonists, cell-based qHTS assay (AID 1963588); further: nearly all actives have a fitted effect of over 40% in size
Chain of Muscarinic acetylcholine receptor M1 (Homo sapiens) (P11229 whole entry, looked up): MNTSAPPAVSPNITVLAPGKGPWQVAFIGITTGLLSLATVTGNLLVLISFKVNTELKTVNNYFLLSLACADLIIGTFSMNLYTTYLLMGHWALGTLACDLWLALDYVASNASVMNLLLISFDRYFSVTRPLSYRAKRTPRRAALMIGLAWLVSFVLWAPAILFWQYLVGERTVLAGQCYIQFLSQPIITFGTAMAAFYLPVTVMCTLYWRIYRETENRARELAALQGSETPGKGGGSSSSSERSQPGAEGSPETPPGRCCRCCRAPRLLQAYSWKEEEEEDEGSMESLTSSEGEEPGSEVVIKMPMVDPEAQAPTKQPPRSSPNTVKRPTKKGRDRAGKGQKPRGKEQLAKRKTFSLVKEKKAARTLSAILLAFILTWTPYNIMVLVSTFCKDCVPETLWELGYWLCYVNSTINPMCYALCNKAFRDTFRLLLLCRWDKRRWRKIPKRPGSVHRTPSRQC
Summary of the method: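 CHRM1-CHO calcium-flux assay, antagonist mode. Cells were seeded 18 h, dye-loaded 1 h at 37 C and given compound for 5 min at RT, then acetylcholine was added at 50nM. FDSS fluorescence was read 3 min; 15 concentrations, three runs.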

[9] = target: Muscarinic acetylcholine receptor M1 (Homo sapiens) (UniProt P11229); assay: Cholinergic receptor muscarinic 1 (CHRM1) small molecule agonists, cell-based qHTS assay (AID 1963589); further: nearly all actives have a fitted effect of over 35% in size
Summary of the method: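 CHO cells stably expressing human CHRM1, seeded 18 h at 37 C/5% CO2, dye-loaded 1 h at 37 C, then given compound in agonist mode; intracellular calcium fluorescence read kinetically at 1 s intervals. Fifteen concentrations, three independent runs.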

[10] = cAMP Responsive Elements (CRE) small molecule agonists, cell-based qHTS assay (AID 1963590)
Summary of the method: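 CRE-bla HEK 293T cells in DMEM with 10% dialyzed FBS, NEAA, pyruvate and 25 mM HEPES were plated 18 h at 37 C/5% CO2, then exposed to compounds in DMSO for 3 h before LiveBLAzer B/G FRET substrate addition.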

[11] = cAMP Responsive Elements (CRE) small molecule antagonists, cell-based qHTS assay (AID 1963591; active means well fitted inhibition curve with a large enough effect in the signal ratio in the repeat runs, not every such curve was filed as active; the % refers to the signal ratio)
Summary of the method: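 CRE-bla HEK293T cells were plated 18 h at 37 °C/5% CO2, pinned with compound in DMSO, then stimulated with NKH477 at 0.25 uM final for 3 h. LiveBLAzer B/G FRET substrate was added and plates incubated 2 h at room temperature.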

[12] = target: Beta-2 adrenergic receptor (Homo sapiens) (UniProt P07550); assay: Adrenergic beta2 receptor (ADRB2) small molecule antagonists, cell-based qHTS assay (AID 1963592); further: series mostly up to about 92 µM; nearly all actives have a fitted effect of over 50% in size
Chain of Beta-2 adrenergic receptor (Homo sapiens) (P07550 whole entry, looked up): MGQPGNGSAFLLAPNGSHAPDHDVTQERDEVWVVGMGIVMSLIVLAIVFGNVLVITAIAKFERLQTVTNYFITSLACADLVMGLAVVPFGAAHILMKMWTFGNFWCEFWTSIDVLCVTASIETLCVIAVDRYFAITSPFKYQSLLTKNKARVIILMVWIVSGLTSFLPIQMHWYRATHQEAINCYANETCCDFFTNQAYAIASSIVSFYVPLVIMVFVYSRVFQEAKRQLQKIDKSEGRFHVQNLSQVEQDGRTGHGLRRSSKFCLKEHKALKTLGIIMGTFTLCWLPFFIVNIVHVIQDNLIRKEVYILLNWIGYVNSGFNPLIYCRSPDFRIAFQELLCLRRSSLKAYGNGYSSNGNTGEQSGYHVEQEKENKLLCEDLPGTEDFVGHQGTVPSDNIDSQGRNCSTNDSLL
Summary of the method: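 Cells (CHO, stable ADRB2 overexpression) incubated 18-20hr at 37C; compounds added from DMSO; agonist mix (1nM isoproterenol, 100uM IBMX, 25uM Ro-20-1724) added; 0.5hr RT; d2-cAMP and anti-cAMP-cryptate added; 1hr RT; 665/615 nm read.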

[13] = target: D(2) dopamine receptor (Homo sapiens) (UniProt P14416); assay: Dopamine D2 receptor (DRD2) small molecule agonists, cell-based qHTS assay (AID 1963594); further: nearly all actives have a fitted effect of over 35% in size
Chain of D(2) dopamine receptor (Homo sapiens) (P14416 whole entry, looked up): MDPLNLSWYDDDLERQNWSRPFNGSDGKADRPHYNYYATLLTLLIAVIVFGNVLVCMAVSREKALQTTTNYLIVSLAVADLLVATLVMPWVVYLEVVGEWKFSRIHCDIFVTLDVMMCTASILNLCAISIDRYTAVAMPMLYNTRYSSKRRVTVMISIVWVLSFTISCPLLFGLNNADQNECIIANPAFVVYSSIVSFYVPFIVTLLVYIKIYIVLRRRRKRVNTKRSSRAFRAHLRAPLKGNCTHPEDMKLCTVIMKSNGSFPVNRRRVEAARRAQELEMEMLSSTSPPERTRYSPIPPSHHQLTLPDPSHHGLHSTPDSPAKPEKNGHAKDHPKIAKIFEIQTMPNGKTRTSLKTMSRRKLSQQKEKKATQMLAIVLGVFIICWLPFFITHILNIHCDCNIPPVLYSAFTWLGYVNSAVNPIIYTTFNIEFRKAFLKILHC
Summary of the method: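 cAMP accumulation in DRD2-HEK293 cells measured by HTRF after 1 h detection; compounds added 10 min before NKH477 (200nM […]) forskolin-analogue stimulation, 30 min at room temperature, with Ro20-1724 present at 0.1 mM final.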

[14] = target: D(2) dopamine receptor (Homo sapiens) (UniProt P14416); assay: Dopamine D2 receptor (DRD2) small molecule antagonists, cell-based qHTS assay (AID 1963595; active means well fitted inhibition curve with a large enough effect in the signal ratio in the repeat runs, with a control signal flat; the % refers to the signal ratio)
Summary of the method: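 Antagonism was scored as restored cAMP in HEK293-DRD2 cells. These cells were stimulated with 200 nM NKH477 and 12 nM quinpirole for 30 min at room temperature, in the presence of 0.1 mM Ro20-1724.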

[15] = target: Gonadotropin-releasing hormone receptor (Homo sapiens) (UniProt P30968); assay: Human gonadotropin-releasing hormone receptor (GnRHR) small molecule agonists, calcium flux assay in GnRHR-HEK293 cells (AID 1920063); further: nearly all actives have a fitted effect of over 35% in size
Chain of Gonadotropin-releasing hormone receptor (Homo sapiens) (P30968 whole entry, looked up): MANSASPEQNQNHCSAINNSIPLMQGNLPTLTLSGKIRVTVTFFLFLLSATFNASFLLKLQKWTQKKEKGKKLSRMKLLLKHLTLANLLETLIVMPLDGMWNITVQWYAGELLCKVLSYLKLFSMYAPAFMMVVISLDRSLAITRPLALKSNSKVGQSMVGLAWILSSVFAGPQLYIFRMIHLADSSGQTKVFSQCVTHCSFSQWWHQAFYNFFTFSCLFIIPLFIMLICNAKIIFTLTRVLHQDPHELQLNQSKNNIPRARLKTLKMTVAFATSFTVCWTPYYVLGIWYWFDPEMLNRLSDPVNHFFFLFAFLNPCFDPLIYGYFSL
Summary of the method: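 HEK293 cells stably expressing human GnRHR were plated 18 h at 37 °C, loaded with calcium dye 1 h at 37 °C, then given compound in agonist mode; fluorescence (Ex/Em 480/540) read kinetically for 3 min at 1 s intervals.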

[16] = target: KiSS-1 receptor (Homo sapiens) (UniProt Q969F8); assay: Human kisspeptin (KISS1R) small molecule agonists, calcium flux assay in KISS1R-HEK293 cells (AID 1920064; active means well fitted curve in the direction sought with a large enough effect in the repeat runs; an effect the other way counts as inactive or inconclusive)
Chain of KiSS-1 receptor (Homo sapiens) (Q969F8 whole entry, looked up): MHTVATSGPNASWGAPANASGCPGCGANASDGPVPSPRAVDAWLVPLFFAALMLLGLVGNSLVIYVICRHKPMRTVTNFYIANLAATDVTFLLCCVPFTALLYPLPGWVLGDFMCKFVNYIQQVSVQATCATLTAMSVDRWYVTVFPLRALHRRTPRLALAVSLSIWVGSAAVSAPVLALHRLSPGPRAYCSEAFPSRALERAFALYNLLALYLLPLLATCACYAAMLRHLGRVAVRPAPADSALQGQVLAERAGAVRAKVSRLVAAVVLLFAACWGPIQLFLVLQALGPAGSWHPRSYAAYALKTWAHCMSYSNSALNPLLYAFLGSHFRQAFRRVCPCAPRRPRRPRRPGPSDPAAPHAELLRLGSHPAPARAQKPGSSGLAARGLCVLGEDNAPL
Summary of the method: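 HEK293 cells stably expressing human KISS1R were plated 18 h at 37 °C, loaded with calcium dye for 1 h at 37 °C, then given compound by pin tool. Fluorescence (Ex/Em 480/540) was read kinetically for 3 min.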

[17] = p53 small molecule agonists, cell-based qHTS assay with rat liver microsomes (AID 1963578); further: potency means the concentration at half of the fitted maximal effect
Summary of the method: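 Compound in DMSO added to p53RE-bla cells 5 h post-plating; rat microsomes/NADPH 0.5 mg/mL final; 16 h, 37 C; LiveBLAzer 2 h RT.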

[18] = p53 small molecule agonists, cell-based qHTS assay with human liver microsomes: qHTS cell viability counter screen (AID 1963579); further: nearly all actives have a fitted effect of over 45% in size
Summary of the method: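 HLM-supplemented (0.5 mg/mL final) and NADPH-supplemented (0.5 mg/mL final) p53RE-bla cultures, 4,000 cells per well, were dosed with compounds in DMSO for 16 h at 37 C; luminescent ATP detection (CellTiter-Glo, 30 min, room temperature) quantified surviving cells.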

[19] = target: 5-hydroxytryptamine receptor 2A (Homo sapiens) (UniProt P28223); assay: 5-hydroxytryptamine receptor 2A (HTR2A) small molecule antagonists, cell-based qHTS assay (AID 1963586); further: nearly all actives have a fitted effect of over 45% in size
Summary of the method: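 Antagonist-mode intracellular calcium assay: DOI (4 nM) added after 5 min compound pre-incubation at room temperature to dye-loaded HTR2A-CHO cells. Fluorescence followed for 3 min, sampled every second.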

[20] = target: Beta-2 adrenergic receptor (Homo sapiens) (UniProt P07550); assay: Adrenergic beta2 receptor (ADRB2) small molecule agonists, cell-based qHTS assay (AID 1963593);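 further: CHO cells stably overexpressing human ADRB2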
Summary of the method: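 CHO cells stably over-expressing ADRB2 were plated overnight at 37C, then dosed with compounds plus a stimulation mix containing 100uM IBMX and 25uM Ro-20-1724 for 0.5hr at room temperature. cAMP was measured by HTRF competition, 1hr.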

Measured: Potency

COC(=O)c1cc(C(=O)OC)cc(S(=O)(=O)O)c1
not listed: [15] | [16] | [17] | [18] | [19] | [20]
inactive: all other assays above

CCCCCCCCc1ccc(S(=O)(=O)O)cc1
not listed: [7] | [11]
inactive: all other assays above

CCOC(=O)CC
not listed: [4] | [15] | [16] | [20]
inactive: all other assays above

CNc1c2c(nn1C)CCCC2
not listed: [7] | [8]
inactive: all other assays above

CCCCCCCCCOC(C)=O
not listed: [5] | [15] | [16] | [18]
inactive: all other assays above

OCC(CO)(CO)COCC(CO)(CO)CO
not listed: [12] | [20]
inactive: all other assays above

CC(C)(C)OC(=O)N1C[C@@H](F)C[C@H]1C(=O)O
not listed: [13] | [20]
inactive: all other assays above

CC(=O)c1cnccn1
not listed: [9] | [20]
inactive: all other assays above

OCCCO
not listed: [8] | [9] | [10]
inactive: all other assays above

COC(C)(C)CCCC(C)CC=O (centres undefined)
not listed: [10] | [20]
inactive: all other assays above

Nc1cc(C(=O)O)c(O)c(S(=O)(=O)O)c1
not listed: [10] | [14] | [20]
inactive: all other assays above

CC(C)=CCC/C(C)=C\C#N
not listed: [9] | [10] | [11] | [20]
inactive: all other assays above

CCCCCCC(=O)OCC
not listed: [10] | [20]
inactive: all other assays above

CC(C(=O)O)c1ccc2c(c1)CC(=O)c1ccccc1S2 (centres undefined)
not listed: [10] | [12] | [13] | [14] | [20]
inactive: all other assays above

CCN(CC)c1cccc(C)c1
not listed: [20]
inactive: all other assays above

CCOC(=O)c1c(N)sc2c1CCN(Cc1ccccc1)C2
active: [17] 15.8 µM
not listed: [8] | [11]
inactive: all other assays above
